Results published in PubChem BioAssay.

Test system: XIP peptide (Xip251-270) binding
Assay: XIP fragment 251-270 binding compounds – biochemical, small-molecule microarray, fluorescence 635/667 nm, 0.1 µg/mL protein, primary screen (AID 1182)
Settings: fluorescent protein binding, 635 nm, higher = more signal, called active from +8 up or from −8 down

Composite z-score, inactive:
C=CCN1C(=O)[C@@]2(Cc3ccccc31)N=C(c1ccc(OCCCO)cc1)O[C@H]2c1ccccc1 0.619
CC(C)C(O)C1C=CC2C(=O)N(c3ccccc3)C(=O)C2N1Nc1ccc([N+](=O)[O-])cc1 (stereo not drawn) -0.354
COC(=O)[C@H](Cc1ccccc1)N[C@@H](/C=C/C1CC1)[C@H](O)Cc1ccccc1 -0.207
O=C1O[C@H](c2ccccc2)[C@H](c2ccccc2)N2[C@H]1[C@@H](C(=O)N1CCCCCCC1)[C@]1(C(=O)Nc3ccc(C#CC4=CCCCC4)cc31)[C@H]2c1ccc(OCCO)cc1 2.27
CCOC(=O)C[C@H]1[C@H](OC(=O)c2ccc(C(=O)c3ccccc3)cc2)[C@@H](NC(=O)c2ccccc2)c2cc(OCCCO)ccc2N1C(=O)Cc1ccc(OC)cc1 -0.0614
COc1ccc([Si](C)(C)[C@H]2[C@H](CCO)O[C@@]3(C(=O)N(Cc4ccc(N(C=O)c5ccccc5)cc4)c4ccccc43)[C@@H]2C)cc1 0.381
CC(C)c1ccc(NN2C(C(O)c3ccc(B(O)O)cc3)C=CC3C(=O)N(c4ccccc4)C(=O)C32)cc1 (stereo not drawn) 1.04
COc1ccc(CCNC(=O)[C@@]2(Sc3ccc(C)cc3)CC(=O)N(C3Cc4ccccc4C3)[C@@H]2c2ccc(CO)cc2I)cc1 -0.0449
COCCOC(=O)N1C(=O)[C@@]2(c3ccccc31)[C@H](c1ccc(O)cc1)N1[C@H](c3ccccc3)[C@H](c3ccccc3)OC(=O)[C@H]1[C@@H]2C(=O)Nc1nc2ccccc2s1 0.343
C=C(C(=O)CC[C@@H](OC(=O)c1cccnc1)c1ccccc1OCCO)C(C)C 0.79
NCCCCCNC(=O)[C@@H]1C[C@@H]2C(=O)N[C@@H](Cc3ccccc3)C(=O)N2[C@@H]1c1ccc(O)cc1 0.632
CCCCCCc1nc(-c2ccc(OC)nc2)cc2c1[Si](C(C)C)(C(C)C)O[C@H]2c1ccccc1 -0.652
C[N+](C)(C)CCCCNC(=O)[C@@H]1C[C@@H]2C(=O)N[C@@H](Cc3ccccc3)C(=O)N2[C@@H]1c1cccc(OCCO)c1 1.09
COc1cc2c(cc1O)C(c1cccs1)N(C)CC2 (stereo not drawn) -0.721
C[C@@]1([C@@H](NC(=O)c2ccc(-c3ccccc3)cc2)c2ccc(Cl)cc2)C[C@H]1C1CCCCC1 -0.223
Cc1ccc(S[C@]2(C(=O)O)CC(=O)N(C(C)C)[C@@H]2c2ccc(CO)cc2I)cc1 0.534
CN1C(=O)C2C=CC(C(O)C3CC=CCC3)N(N(c3ccccc3)c3ccccc3)C2C1=O (stereo not drawn) 0.241
O=C1NC(=O)C2C1C=CC(C(O)c1cccs1)N2Nc1ccc(Cl)cc1Cl (stereo not drawn) 0.228
C=CCC(OC(C)=O)[C@@H]1[C@@H](N(Cc2ccc(-c3ccccc3)cc2)C(=O)Cc2ccc(OC)cc2)c2cc(OCCCO)ccc2N1C(=O)Cc1ccc2ccccc2c1 (stereo partly drawn) 1.46
CC(C)C[C@@H]1NC(=O)[C@@H]2C[C@H](C(=O)NCc3ccc(F)cc3)[C@H](c3cccc(OCCO)c3)N2C1=O 0.832
C=CCC(OC(C)=O)[C@@H]1[C@@H](N(Cc2ccc(-c3ccccc3)cc2)C(=O)c2cccc3ccccc23)c2cc(OCCCO)ccc2N1C(=O)c1ccc(-c2ccccc2)cc1 (stereo partly drawn) -0.299
CCCC[C@H]1OB(O)C[C@H]2C1=C(COC)Cn1c(=O)n(-c3ccccc3)c(=O)n12 0.81
O=C1NC(=O)C2C1C=CC(C(O)c1cc(C(F)(F)F)cc(C(F)(F)F)c1)N2Nc1ccccn1 (stereo not drawn) 0.604
CC1CC/C=C\[C@H]2OC34C=CCN(Cc5ccccc5)C(=O)[C@H]3N(CCCO)C(=O)[C@@H]4C2C(=O)O1 (stereo partly drawn) 0.15
C=C(CC1([C@@H](NP(=O)(c2ccccc2)c2ccccc2)[C@H]2C[C@@H]2CCCC)CC1)c1ccccc1 -0.0402
CC(C)N1C(=O)c2ccccc2[C@](C)(C(=O)NCCN2CCOCC2)[C@@H]1c1ccc(CO)cc1 0.0317
[N-]=[N+]=NCc1ccccc1[C@@H]1OC(c2ccc(OCCCO)cc2)=N[C@]1(Cc1ccccc1)C(=O)NCC(O)CO (stereo partly drawn) -0.275
Cc1ccc(S[C@]2(C(=O)NCCCN(C)C)CC(=O)N(Cc3ccccc3C(F)(F)F)[C@@H]2c2ccc(CO)cc2)cc1 0.0209
